Measured values: the supplement of paper PMC8728848
About 410 targets per protein were measured; listed, in parts, are those with the strongest signals and a random draw of the rest.

Tests used:
Experiment in all cases: glycan array binding signal (z-score within array); higher = stronger binding
Conditions in all cases: glycan notation: IUPAC condensed, linker removed
[1] = biological target: Fuc(a1-2)Gal(b1-3)GlcNAc(b1-2)Man(a1-3)[Fuc(a1-2)Gal(b1-3)GlcNAc(b1-2)Man(a1-6)]Man(b1-4)GlcNAc(b1-4)GlcNAc
In short: (§1)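 The Consortium for Functional Glycomics database supplied 3228 glycan arrays, of which those lacking an available protein sequence were dropped. The binding signal, a within-array Z-score, was averaged across arrays of the same protein sequence and across linkers. Negative scores can be read as non-binding.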

[2] = biological target: Fuc(a1-2)Gal(b1-4)Glc
In short: as §1

[3] = biological target: Fuc(a1-2)Gal(b1-4)Glc6S
In short: as §1

[4] = biological target: Fuc(a1-2)Gal6S(b1-4)Glc
In short: as §1

[5] = biological target: Fuc(a1-2)[Gal(a1-3)]Gal(b1-4)GlcNAc(b1-3)[Fuc(a1-2)[Gal(a1-3)]Gal(b1-4)GlcNAc(b1-6)]GalNAc
In short: as §1

[6] = biological target: Fuc(a1-2)[Gal(a1-3)]Gal(b1-4)GlcNAc(b1-6)GalNAc
In short: as §1

[7] = biological target: Fuc(a1-2)[GalNAc(a1-3)]Gal(b1-3)GalNAc(b1-3)Gal(a1-4)Gal(b1-4)Glc
In short: as §1

[8] = biological target: Fuc(a1-2)[GalNAc(a1-3)]Gal(b1-4)GlcNAc(b1-2)Man(a1-3)[Fuc(a1-2)[GalNAc(a1-3)]Gal(b1-4)GlcNAc(b1-2)Man(a1-6)]Man(b1-4)GlcNAc(b1-4)[Fuc(a1-6)]GlcNAc
In short: as §1

[9] = biological target: Fuc(a1-2)[GalNAc(a1-3)]Gal(b1-4)GlcNAc(b1-3)Gal(b1-4)GlcNAc
In short: as §1

[10] = biological target: Fuc(a1-2)[GalNAc(a1-3)]Gal(b1-4)GlcNAc(b1-3)Gal(b1-4)GlcNAc(b1-3)Gal(b1-4)GlcNAc
In short: as §1

[11] = biological target: Fuc(a1-2)[GalNAc(a1-3)]Gal(b1-4)GlcNAc(b1-6)GalNAc
In short: as §1

[12] = biological target: Fuc(a1-2)[GalNAc(a1-4)]Gal(b1-4)GlcNAc
In short: as §1

[13] = biological target: Fuc(a1-3)[Gal(b1-4)]GlcNAc(b1-2)Man
In short: as §1

[14] = biological target: Fuc(a1-3)[Gal(b1-4)]GlcNAc(b1-3)Gal(b1-4)[Fuc(a1-3)]GlcNAc(b1-3)Gal(b1-4)[Fuc(a1-3)]GlcNAc
In short: as §1

[15] = biological target: Fuc(a1-3)[Gal(b1-4)]GlcNAc6S
In short: as §1

[16] = biological target: Gal(a1-6)Glc
In short: as §1

[17] = biological target: Gal(b1-3)GalNAc
In short: as §1

[18] = biological target: Gal(b1-3)GlcNAc(b1-2)[Gal(b1-3)GlcNAc(b1-6)]Man(a1-6)[Gal(b1-3)GlcNAc(b1-2)Man(a1-3)]Man(b1-4)GlcNAc(b1-4)GlcNAc
In short: as §1

[19] = biological target: Gal(b1-3)GlcNAc(b1-3)Gal(b1-4)Glc
In short: as §1

[20] = biological target: Gal(b1-3)GlcNAc(b1-3)Gal(b1-4)GlcNAc(b1-2)[Gal(b1-3)GlcNAc(b1-3)Gal(b1-4)GlcNAc(b1-6)]Man(a1-6)[Gal(b1-3)GlcNAc(b1-3)Gal(b1-4)GlcNAc(b1-2)Man(a1-3)]Man(b1-4)GlcNAc(b1-4)[Fuc(a1-6)]GlcNAc
In short: as §1

[21] = biological target: Gal(b1-3)GlcNAc(b1-6)GalNAc
In short: as §1

[22] = biological target: Gal(b1-3)[Neu5Ac(b2-6)]GalNAc
In short: as §1

[23] = biological target: Gal(b1-4)GlcNAc(b1-2)Man(a1-3)[Gal(b1-4)GlcNAc(b1-2)Man(a1-6)][GlcNAc(b1-4)]Man(b1-4)GlcNAc(b1-4)[Fuc(a1-6)]GlcNAc
In short: as §1

[24] = biological target: Gal(b1-4)GlcNAc(b1-2)Man(a1-6)[GlcNAc(b1-2)Man(a1-3)]Man(b1-4)GlcNAc(b1-4)GlcNAc
In short: as §1

[25] = biological target: Gal(b1-4)GlcNAc(b1-2)Man(a1-6)[Man(a1-3)]Man(b1-4)GlcNAc(b1-4)GlcNAc
In short: as §1

[26] = biological target: Gal(b1-4)GlcNAc(b1-2)[Gal(b1-4)GlcNAc(b1-4)]Man(a1-3)[Gal(b1-4)GlcNAc(b1-2)[Gal(b1-4)GlcNAc(b1-6)]Man(a1-6)]Man(b1-4)GlcNAc(b1-4)GlcNAc
In short: as §1

[27] = biological target: Gal(b1-4)GlcNAc(b1-3)Gal(b1-3)GlcNAc
In short: as §1

[28] = biological target: Gal(b1-4)GlcNAc(b1-3)Gal(b1-4)GlcNAc(b1-3)Gal(b1-4)GlcNAc(b1-2)Man(a1-3)[Gal(b1-4)GlcNAc(b1-3)Gal(b1-4)GlcNAc(b1-3)Gal(b1-4)GlcNAc(b1-2)Man(a1-6)]Man(b1-4)GlcNAc(b1-4)GlcNAc
In short: as §1

[29] = biological target: Gal(b1-4)GlcNAc(b1-6)GalNAc
In short: as §1

B1: GS13686A-pdi-553-26-553 (Parabacteroides distasonis) (protein)
chain: NENPDKPTDDVNYNMNEPRLASTLRGGLIIEGNVEQRLKPLQIDFYSQMTVDGGGWGTKNYIQDDEWNNLVWEEYLKQIASINIVIRSLTEKDKDAYANTIAFARIWRVYVHTLAADKFGPMPFPAYEIVEANPPYKSLKDIYDEYFRELDAAINGFNDSAQPIFSDAGIDLIYKNDVSKWKRFANSLRLRLAVRLTEVDQEKCIAEANAAISSPAGLISDKADNAYMPPKADGSWGQDYNYTMFQITWSGPICMSKSVEKLVTNIGGVAWPQGVVNQTSGVAVSSVHPEKVDPRAPKIFQPGIENGDWKGLVYGPKAEEANTGIYQSKQCAELGFIIKDGYPYKSRPYDLFLSEEVHFLKAELYARGFIAGDAKSEYEAGVRASFATWGVTSEVDDYLTSTEKNEAGTSARYDDQQGAGNTALEKIITQKYIAGIPDLAQEGWNDKRRLNLPRLDVAVYRDQAVYNNNDKDILKSANFIKRMRYPTKESLINATEYEKGKSMLGGKGDIVSTPLWWDKNSNYCTSSK
[1]
  glycan array binding signal (z-score): 0.144
[2]
  glycan array binding signal (z-score): -0.076
[3]
  glycan array binding signal (z-score): 0.03
[4]
  glycan array binding signal (z-score): -0.226
[5]
  glycan array binding signal (z-score): 0.003
[6]
  glycan array binding signal (z-score): 0.081
[7]
  glycan array binding signal (z-score): -0.124
[8]
  glycan array binding signal (z-score): 0.023
[9]
  glycan array binding signal (z-score): 0.224
[10]
  glycan array binding signal (z-score): 0.041
[11]
  glycan array binding signal (z-score): -0.281
[12]
  glycan array binding signal (z-score): 1.95
[13]
  glycan array binding signal (z-score): -0.253
[14]
  glycan array binding signal (z-score): -0.035
[15]
  glycan array binding signal (z-score): -0.276
[16]
  glycan array binding signal (z-score): 0.108
[17]
  glycan array binding signal (z-score): 0.011
[18]
  glycan array binding signal (z-score): 0.046
[19]
  glycan array binding signal (z-score): -0.082
[20]
  glycan array binding signal (z-score): 1.83
[21]
  glycan array binding signal (z-score): 1.97
[22]
  glycan array binding signal (z-score): 1.03
[23]
  glycan array binding signal (z-score): 1.35
[24]
  glycan array binding signal (z-score): 0.027
[25]
  glycan array binding signal (z-score): -0.04
[26]
  glycan array binding signal (z-score): 2.01
[27]
  glycan array binding signal (z-score): -0.133
[28]
  glycan array binding signal (z-score): 0.45
[29]
  glycan array binding signal (z-score): -0.056
